# Hits are enriched below; roughly 0.77% of the tested compounds scored in any of these assays.
# RGS12 GoLoco inh = RGS12 GoLoco-Gai1 interaction inhibition. P63096. Gai1:RGS12 GoLoco peptide FP, rhodamine, 10 min. Potency, µM (doses to about 61.6 µM), for inactives: at the highest dose activity, negative = inhibition, actives largely listed as inhibitors. actives 0.44% (n = 230,000). AID 880; active means well fitted inhibition curve with a large enough effect, not every such curve was filed as active; inactive means no such curve, though single readings can be large or run the other way; further: potency means the concentration at half of the fitted maximal effect; on the % scale 0 is the no-effect control and ±100 the full control effect; nearly all actives have a fitted effect of over 30% in size
# PKM2 act = PKM2 (human) enzyme activation | P14618 | purified PKM2, Kinase-Glo ATP luminescence, activation; response scale: 0% is enzyme alone, no compound | Potency, µM (titrated, usually from 57.5 µM), for the others: at the top dose activation, hits mostly activators | actives 0.34% (n = 260,000); further: potency means the concentration at half of the fitted maximal effect; on the % scale 0 is the no-effect control and ±100 the full control effect; nearly all actives have a fitted effect of over 55% in size
#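 ATP formation by purified human PK-M2, quantified via coupled luciferase luminescence after 1 h at room temperature with 0.1 mM ADP and 0.5 mM PEP final.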
# Vif-A3F inh = blocks the Vif interaction with APOBEC3F | HeLa A3F-eYFP + Vif (tagged APOBEC3F with the HIV-1 protein that degrades it), YFP fluorescence increase | Potency, µM (top dose mostly 46.1 µM), for inactives: at the top dose activity, negative = active | actives 0.2% (n = 390,000); further: potency means the concentration at half of the fitted maximal effect; % of control where 0% means no effect; nearly all actives have a fitted effect of over 65% in size
#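 HeLa cells stably expressing A3F-eYFP plus Vif, plated and incubated overnight at 37 deg C, then exposed to compounds overnight at 37 deg C. Blocked degradation read as raised yellow fluorescence (Ex 488/Em 500-530).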
# IL2 activator = activates IL-2 in a cell-based reporter assay; IL-2 activation reporter assay, cell-based qHTS; stimulated with anti-CD3/CD4/CD28 beads; in transgenic mouse T cells; AID 652025; actives 0.065% (n = 360,000); activation, % (series mostly up to about 46 µM); in the data active means activation above about 50%; inconclusive means mostly about 30% to 49%; further: 0% is about no effect
#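 Using fluorescent plate cytometry, EGFP and DsRed are detected in transgenic mouse T cells stimulated 18 h at 37 degrees C with antibody-coated beads after 60 min compound pretreatment.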
# Vif-A3G inh = Vif-A3G binding inhibition; actives 0.076% (n = 410,000); Potency, µM (titrated, usually from 46.1 µM), inactives show at the top dose activity, negative = active, hits mostly inhibitors; HeLa A3G-eYFP + Vif (tagged APOBEC3G with the HIV-1 protein that degrades it), YFP fluorescence, overnight; Q9HC16; further: potency means the concentration at half of the fitted maximal effect; on the % scale 0 is the no-effect control and ±100 the full control effect; nearly all actives have a fitted effect of over 60% in size
#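 HeLa cells stably expressing Vif and C-terminally eYFP-tagged A3G, seeded overnight at 37 deg C, then exposed to compound by pintool overnight at 37 deg C. Rise in yellow fluorescence (Ex 488/Em 500-530, Acumen) marks blocked Vif-driven A3G degradation.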
# GCN5L2 inh = blocks human GCN5L2 histone acetyltransferase; GCN5L2 HAT assay, ThioGlo1 CoA-SH fluorescence; Potency, µM (series often up to 58.9 µM), inactives show at the top dose activity change, negative = inhibition, most hits filed as inhibitors; actives 0.21% (n = 390,000); AID 504327; further: potency means the concentration at half of the fitted maximal effect; on the % scale 0 is the no-effect control and ±100 the full control effect
#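 Compounds, pin-transferred from DMSO stocks, meet 20nM GCN5L2 for 15 min before the reaction begins with H3(1-25) peptide (75uM) and acetyl-CoA (70uM). Thiol-reactive ThioGlo1 reports CoA release over 20 min at room temperature.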
# * marks the source's active call; other numbers are inactive results; ? = inconclusive; / = no result shown. Unless noted, the call rests on the fitted dose curve; in most records, active means well fitted curve in the direction sought with a large enough effect; inconclusive means small, poorly fitted or top-dose-only effect, or another doubt; inactive means no such curve, though single readings can be large; an effect the other way counts as inactive or inconclusive.
SMILES,RGS12 GoLoco inh,PKM2 act,Vif-A3F inh,IL2 activator,Vif-A3G inh,GCN5L2 inh
O=c1oc2cc(S(=O)(=O)NCCCO)ccc2c2ccc(S(=O)(=O)NCCCO)cc12,6%,14µM*,2%,0,-1%,-1%
COC(=O)C1CC(=O)N(c2ccc(OCc3ccccc3Cl)cc2)C1 (centres undefined),/,-4%,0%,0,-2%,-24%
O=C(N/N=C/C=C/c1ccccc1[N+](=O)[O-])c1cccs1,5%,4%,0%,0,-8%,-7%
Cc1ccc(S(=O)(=O)N2CCCN(S(=O)(=O)c3ccc(C)cc3)CC2)cc1,9%,8.9µM*,0%,-1,4%,-20%
c1ccc2sc(SSc3nc4ccccc4s3)nc2c1,10µM*,/,/,/,/,?
O=c1[nH]ncc2c3ccccc3n(Cc3cccc(Cl)c3)c12,66%,-3%,25µM*,2,?,-2%
CCN1CCc2c(sc(N)c2C(N)=O)C1,14%,-6%,-12%,-3,0%,21%
CCc1ccc2c(CN3CCN(S(=O)(=O)c4ccccc4F)CC3)cc(=O)oc2c1,/,/,7%,-1,1%,-4%
Cc1cc(C)c2[nH]c(=O)c(C(c3nnnn3C(C)(C)C)N3CCN(C(=O)c4ccco4)CC3)cc2c1 (centres undefined),-23%,11µM*,-2%,-2,-8%,-3%
CCCn1c(N)c(C(=O)CSc2nc(C)cs2)c(=O)n(C)c1=O,7%,16µM*,2%,0,0%,3%
Cc1nc2ccc(NC(=O)c3cc(S(=O)(=O)N(C)c4ccccc4)ccc3Cl)cc2s1,173%,1%,22µM*,-2,-10%,-2%
CCCN1C(=O)/C(=C/C=C2\N(CC)c3ccccc3C2(C)C)SC1=S,-61%,-11%,?,2,?,-6%
Cc1ccc(CSc2nnc(SCC(=O)N/N=C/c3c[nH]c4ccccc34)s2)cc1,8%,25µM*,15%,1,-9%,-13%
CCOC(=O)N1CCN(c2nc(-c3cccc(OC)c3)cc(C(F)(F)F)n2)CC1,5%,3%,/,2,0%,-12%
Cc1csc(=O)n1CC(=O)OC(C)C(=O)Nc1ccc(F)c(F)c1F (centres undefined),/,/,-11%,-1,1%,-11%
N=c1n(CC(=O)c2ccc([N+](=O)[O-])cc2)c2ccccc2n1Cc1ccc(Cl)cc1,5%,8%,?,65*,-5%,-3%
COc1ccccc1N1CCN(C(=O)CSc2nc(C)c(Cc3ccccc3)c(=O)[nH]2)CC1,4%,13µM*,12%,-2,0%,0%
COc1ccccc1CNc1nc2c(S(=O)(=O)c3ccccc3)nnn2c2ccc(Cl)cc12,/,/,-7%,/,-5%,25µM*
CCCCCCCCOC(=O)c1nc(Cl)c(Cl)c(N)c1Cl,7%,7%,-3%,-6,-3%,-16%
CCOc1ccc(C2OC34CCCCC3C(C#N)(C#N)C2(C#N)C(=N)O4)cc1OC (centres undefined),1.4µM*,3%,1%,1,0%,-16%
CCOc1cc(C(=O)NCCN2C(=O)S/C(=C\c3cccnc3)C2=O)cc(OCC)c1OCC,-2%,18µM*,-3%,0,1%,-6%
CCc1nc2ccccc2c(C(=O)Nc2ccc(C)cc2)c1C,/,1%,-17%,-1,0%,-3%
O=C(O)c1ccccc1Nc1cccc(OCc2ccc3ccccc3n2)c1,11%,/,-6%,0,-4%,28µM*
Cc1ccc2c(c1)NC(=O)CC(c1ccccc1)=N2,5%,-1%,-2%,0,0%,-8%
CC1(C)CC(c2nc(-c3ccc(Br)cc3)cs2)CCS1 (centres undefined),0%,-5%,1%,-1,0%,-12%
Cc1nc(COC(=O)c2ccc(CO)cc2)cs1,2%,?,0%,-3,0%,0%

# Screens from PubChem.
